Compound activity deposited in PubChem BioAssay by National Center for Advancing Translational Sciences (NCATS).
AMA1 RON2 block = disrupts binding of P. falciparum AMA1 to RON2; Potency, µM (highest dose often 58.2 µM), inactives show at the top dose activity change, negative = inhibition, most hits filed as inhibitors; 0.2% of 360,000 active; AlphaScreen AMA1-biotinylated RON2 peptide binding;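 further: 0% = vehicle wells and -100% = peptide control; nearly all actives have a fitted effect of over 45% in size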
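AMA1 (3D7) with his tag at 25 nM final met compounds first, then biotinylated RON2 peptide at 25 nM; detection used donor plus acceptor beads, 10 µg/mL apiece, read by AlphaScreen after 30 min at room temperature.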
Giardia FBPA inh-1 = blocks Giardia fructose-bisphosphate aldolase activity | A8B2U2 | purified Giardia FBPA | Potency, µM (doses to about 59.6 µM), for the others: at the top dose activity, negative = inhibition, most hits filed as inhibitors | 0.71% of 290,000 active | AID 2451; further: nearly all actives have a fitted effect of over 55% in size
Target sequence (A8B2U2 whole entry, looked up): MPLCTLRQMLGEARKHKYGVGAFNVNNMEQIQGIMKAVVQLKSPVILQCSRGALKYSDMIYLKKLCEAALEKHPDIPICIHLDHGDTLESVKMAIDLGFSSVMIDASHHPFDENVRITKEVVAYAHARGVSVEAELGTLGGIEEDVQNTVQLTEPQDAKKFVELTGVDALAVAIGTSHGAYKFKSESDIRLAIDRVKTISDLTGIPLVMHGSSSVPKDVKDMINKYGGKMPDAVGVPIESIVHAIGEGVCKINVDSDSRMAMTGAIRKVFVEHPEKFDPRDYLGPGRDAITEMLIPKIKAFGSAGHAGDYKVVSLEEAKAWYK
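40 nM FBPA preincubated 10 min at RT with compound (up to 57.5 uM final), then substrate plus GAPDH/TPI/NAD/arsenate coupling and diaphorase/resazurin added. Fluorescence read after 20 min at RT, 525/598 nm.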
AmpC detergent = inhibitors of E. coli AmpC beta-lactamase with detergent; Potency, µM (top dose mostly 114 µM), for the others: at the highest dose activity change, negative = inhibition, actives largely listed as inhibitors; 0.041% of 370,000 active; AID 485294; AmpC hydrolysis of nitrocefin, absorbance 480 nm, 0.01% Triton;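 further: 0% = no-compound wells and -100% = no-enzyme wells; nearly all actives have a fitted effect of over 25% in size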
Target sequence (P00811 whole entry, looked up): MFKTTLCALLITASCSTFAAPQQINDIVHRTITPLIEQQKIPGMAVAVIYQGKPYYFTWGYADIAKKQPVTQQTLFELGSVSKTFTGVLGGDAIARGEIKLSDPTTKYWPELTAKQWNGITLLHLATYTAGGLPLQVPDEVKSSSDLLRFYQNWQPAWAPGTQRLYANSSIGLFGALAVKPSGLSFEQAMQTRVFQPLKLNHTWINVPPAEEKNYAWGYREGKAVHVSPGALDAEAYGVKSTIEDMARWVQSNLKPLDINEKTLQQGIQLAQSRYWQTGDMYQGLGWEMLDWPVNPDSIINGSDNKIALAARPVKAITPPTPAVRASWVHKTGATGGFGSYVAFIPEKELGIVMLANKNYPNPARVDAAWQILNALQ
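20 mM phosphate pH 7.0 + 0.01% (detergent screen) or 0.0001% Triton X-100; 5.3 nM AmpC reagent; cpd preinc 15 min RT; nitrocefin (800 uM stock) to start; A480 q20 s × 4 min; Activity was normalised to no-enzyme and no-compound control wells.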
AmpC inh no detg = inhibitors of E. coli AmpC beta-lactamase without detergent. P00811. Potency, µM (top dose mostly 57.1 µM), for the others: at the highest dose activity change, negative = inhibition, most hits filed as inhibitors. AID 485341. AmpC nitrocefin hydrolysis, absorbance 480 nm, 0.0001% Triton. 0.52% of 330,000 active;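 further: plate controls were no compound for no effect and no enzyme for full effect; nearly all actives have a fitted effect of over 20% in size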
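AmpC (5.3 nM in the dispensed reagent) in 20 mM phosphate pH 7.0 with 0.01% (detergent screen) or 0.0001% Triton X-100 was preincubated with compounds for 15 min at room temperature. Nitrocefin was then added from an 800 uM solution, and hydrolysis was followed at 480 nm.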
Giardia growth = inhibitors of Giardia lamblia growth. Potency, µM (highest dose often 57.5 µM), for inactives: at the highest dose activity change, negative = inhibition, actives largely listed as inhibitors. 5% of 1,500 active. Giardia lamblia trophozoite growth inhibition. shares compounds with Giardia FBPA inh-1. AID 2785;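 further: trophozoites exposed to compound for 48 h at 37 °C; nearly all actives have a fitted effect of over 70% in size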
Mammalian tox = mammalian cytotoxicity of Giardia aldolase inhibitor hits | shares compounds with Giardia FBPA inh-1 | mammalian cell viability counter-screen, qHTS | Potency, µM (titrated, usually from 57.5 µM), without a hit: at the highest dose viability change, negative = toxicity, hits mostly inhibitors | 4% of 1,500 active | AID 2786;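 further: Chinese hamster ovary cells used as mammalian cytotoxicity surrogate; viability measured as cellular ATP by luminescence; compound exposure lasted 48 h before reading; nearly all actives have a fitted effect of over 60% in size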
Giardia FBPA inh-2 = confirmation of Giardia fructose-bisphosphate aldolase inhibitors; AID 2787; 5% of 1,500 active; shares compounds with Giardia FBPA inh-1; Potency, µM (highest dose often 57.5 µM), for inactives: at the top dose activity change, negative = inhibition, usual class: inhibitors; purified Giardia aldolase enzyme activity, qHTS; further: nearly all actives have a fitted effect of over 45% in size
Rabbit aldolase = blocks rabbit muscle aldolase in Giardia aldolase selectivity test; Potency, µM (top dose mostly 57.5 µM), for the others: at the highest dose activity, negative = inhibition, usual class: inhibitors; shares compounds with Giardia FBPA inh-1; 4% of 1,500 active; Rabbit muscle FBPA enzyme inhibition, selectivity counter-screen; AID 2794; further: nearly all actives have a fitted effect of over 60% in size
GAPDH counter = counter-screen for Giardia aldolase inhibitors: GAPDH coupling enzyme | Potency, µM (highest dose often 57.5 µM), without a hit: at the highest dose activity change, negative = inhibition, usual class: inhibitors | 6% of 1,500 active | GAPDH coupling enzyme counterscreen, biochemical, qHTS | shares compounds with Giardia FBPA inh-1; further: nearly all actives have a fitted effect of over 55% in size
* marks the source's active call; other numbers are inactive results; ? = inconclusive; . = no result given; [ ] = remark or other dose. Hits are enriched below; roughly 1.1% of the tested compounds scored in any of these assays. The call rests on the fitted dose curve; in most records, active means well fitted curve in the direction sought with a large enough effect; inconclusive means small, poorly fitted or top-dose-only effect, or another doubt; inactive means no such curve, though single readings can be large; an effect the other way counts as inactive or inconclusive. Unless noted, on the % scale 0 is the no-effect control and ±100 the full control effect; potency means the concentration at half of the fitted maximal effect.

SMILES | AMA1 RON2 block | Giardia FBPA inh-1 | AmpC detergent | AmpC inh no detg | Giardia growth | Mammalian tox | Giardia FBPA inh-2 | Rabbit aldolase | GAPDH counter
CCOc1cc(/C=C2\SC(N)=NC2=O)ccc1O | 113% | 7.9µM* | 6% | -30% | -14%[10.4 µM] | -4% | -12% | -1% | 1%
COc1cc(CN2CCC(C(=O)N3CCCC(C)C3)CC2)cc(OC)c1O (centres undefined) | -13% | ? | -2% | -19% | . | . | . | . | .
CCOc1ccccc1OCCCCOc1ccccc1F | 189% | -1% | -11% | -32% | . | . | . | . | .
O=C(O)c1ccc(/C=C/c2ccc3cccc(O)c3n2)cc1 | 85% | 18µM* | -6% | -35% | 27% | -8% | 4µM* | ? | ?
Cc1cccc(NC(=O)CN(CC2CCCO2)C(=O)c2cc3ccccc3o2)c1C (centres undefined) | 0% | . | 0% | 7% | . | . | . | . | .
CCOc1ccc(N2C(=O)/C(=C\c3cccs3)C(=O)NC2=S)cc1 | 43% | 7% | 3% | -41% | . | . | . | . | .
Cc1cccc(NC(=O)c2cc(S(=O)(=O)N3CCc4ccccc43)cn2C)c1 | 17% | 0% | -12% | -31% | . | . | . | . | .
CC(NC(=S)NNS(=O)(=O)c1cccc([N+](=O)[O-])c1)c1ccccc1 (centres undefined) | 80% | 16µM* | 6% | -22% | 12% | 12% | 3% | 15% | 26%
CCC(=O)N1CCCc2cc(S(=O)(=O)N3CCC(C(=O)Nc4ccc(F)c(F)c4)CC3)ccc21 | . | . | -3% | . | . | . | . | . | .
CC(C)(C)c1ccc(OCC(O)CN2CCN(C(=O)c3ccccc3)CC2)cc1 (centres undefined) | ? | 14µM* | 3% | 155% | -12% | -17% | -8% | -13% | -2%
CN(CCC#N)C(=S)NC(=O)c1ccc(S(=O)(=O)N2CCOCC2)cc1 | 97% | 16µM* | -16% | -5% | 8% | -1% | 6% | 9% | 15%
Cc1nnc(NC(=O)CN2CCN(Cc3ccccc3Cl)CC2)s1 | 47% | 4.5µM* | -1% | -13% | -5%[10.4 µM] | -6% | 6% | 5% | 19%
S=C(Nc1ccccc1)Nn1cnnc1 | -1% | 13µM* | -4% | -18% | ? | -13% | 4% | 5% | 8%
Cc1nnc(SCC(=O)Nc2nc(-c3ccccc3)cs2)n1N | -4% | 10% | -4% | -30% | . | . | . | . | .
C=CCc1cc(Cl)ccc1OCCN1CC(C)OC(C)C1 (centres undefined) | ? | 18µM* | 0% | 164% | -19% | -7% | -6% | -2% | 0%
Oc1ccc(/C=C/c2ccc3cccc(O)c3n2)cc1Br | 77% | 10% | ? | ? | . | . | . | . | .
Cc1ccc(Cn2c(=O)n(Cc3ccccc3Cl)c(=O)c3cccnc32)cc1 | . | . | 19% | . | . | . | . | . | .
CCN(CC)S(=O)(=O)c1ccc(C)c(NC(=O)CNCCN(C(C)C)C(C)C)c1 | -13% | 14µM* | -2% | 0% | 24% | 13% | 7% | 3% | 12%
S=C(NCc1ccco1)Nc1ccc(Br)cn1 | 30% | -3% | -4% | -3% | . | . | . | . | .
C=CCc1cc(C)ccc1OCCOCCN1CCN(C)CC1 | -16% | 16µM* | -5% | -4% | 22% | -7% | 1% | 0% | 9%
CC(CN1CCCC1)OC(=O)c1cccc(F)c1 (centres undefined) | 3% | 18µM* | -6% | -5% | 9%[10.4 µM] | 18% | 11% | 13% | -8%
COc1cc(N=c2ssnc2Cl)cc(OC)c1 | 3% | 16µM* | -2% | -15% | -3%[10.4 µM] | -9% | -3% | -11% | 16%
Cc1ccc(C(=O)N2CC(=O)Nc3ccc(Br)cc3C2c2ccc(F)cc2)cc1C (centres undefined) | . | . | 6% | . | . | . | . | . | .
S=c1[nH]nc(-c2ccccn2)n1/N=C/c1c(Cl)cccc1Cl | -19% | 6.3µM* | 6% | -27% | -9%[38.3 µM] | 6% | -5% | -9% | -3%
CC(=O)N(C)c1ccc(N=Cc2c(O)ccc3ccccc23)cc1 | 7% | -20% | ? | -2% | . | . | . | . | .
SMILES | AMA1 RON2 block | Giardia FBPA inh-1 | AmpC detergent | AmpC inh no detg | Giardia growth | Mammalian tox | Giardia FBPA inh-2 | Rabbit aldolase | GAPDH counter
CN(c1ccccc1)S(=O)(=O)c1ccc(C(=O)NCC2CCCO2)cc1 (centres undefined) | -9% | 4% | -5% | 1% | . | . | . | . | .
N#Cc1ccccc1S(=O)(=O)N1CCN(Cc2cc3c(cc2Br)OCCO3)CC1 | -6% | . | . | . | . | . | . | . | .
CC1CN(CCCCN2C(=O)c3ccccc3C2=O)CC(C)O1 (centres undefined) | -18% | 22µM* | -12% | -2%[11.4 µM] | ? | 18% | 2% | 2% | 2%
O=S(=O)(c1ccccc1F)N1CCN(Cc2cc3c(cc2O)OCO3)CC1 | -8% | . | -4% | -26% | . | . | . | . | .
NCC1O[C@@H](O[C@@H]2C(O)[C@H](O[C@H]3OC(CO)C(O)C(N)C3O)[C@@H](N)C[C@H]2N)C(N)C(O)C1O (some centres undefined) | . | -5% | . | . | . | . | . | . | .
COc1cccc(C(=O)NC(=S)Nc2ccccc2N2CCCCC2)c1 | 26% | 16µM* | 4% | -23% | ? | -22% | -3% | -2% | 7%
O=C(NC(=S)NNC(=O)c1cnccn1)c1ccc(F)cc1 | -66% | 5% | 5% | -11% | . | . | . | . | .
